# PGC1a acetyl inh: inhibitors of PGC1a acetylation signal, primary screen, cell-based, U2OS, AlphaScreen, inhibitor mode | AlphaScreen anti-acetyl-lysine; with virally co-expressed GCN5 acetyltransferase | inhibition, % at 15.6 µM | 350,000 tested, 0.17% active | AID 651687, 2012;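 active = every replicate shows inhibition of at least 40%; inconclusive = mean inhibition at least 40% but some replicate below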;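 note: 0% = neutral control wells and 100% = positive control wells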
# F508del corr: F508del CFTR correction, initial screen, CFBE line, single point. activity (quench increase), % at 7.58 µM. 350,000 tested, 0.36% active. CFBE cells, YFP halide quenching; stimulated with forskolin plus potentiator P3; % fluorescence drop versus neutral controls;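 active = mean added fluorescence quench of at least 8% versus neutral control, with both replicates also reaching 8%; inconclusive = only one of the mean or replicate conditions met; inactive = mean below 8% and not both replicates reaching 8%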;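 note: cells transiently co-express mutant CFTR-F508del with the halide-sensitive YFP; corrector assay measuring rescue of mutant channel to the surface after 24 h compound exposure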
# Env fusion inh: inhibitors of HIV-1 Env-driven cell-cell fusion, primary screen, HeLa-JRFL effector, CEM21 target cells, luciferase; inhibition, % at 12.3 µM; 360,000 tested, 1.1% active; AID 651610, 2012;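 active = mean replicate inhibition score of at least 50 and every replicate individually at or above 50; inconclusive = only one of the two criteria met; inactive = mean below 50 and not all replicates reaching 50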;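 note: 0% = plate neutral controls and 100% = maraviroc near 300 nM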
# EWS-Fli block: EWS/Fli-driven NR0B1 reporter inhibitors, primary screen, A673 cells, NR0B1 luciferase, luminescence, MLPCN library | viability-normalised | inhibition, % at 12.6 µM | 350,000 tested, 0.67% active;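 active = mean inhibition of at least 50% after viability correction, with every replicate also passing that limit; inconclusive = mean reaches 50% but only one of two replicates passes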;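 note: firefly luciferase signal divided by Alamar Blue viability fluorescence both relative to DMSO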
# GSIS activator: GLuc luminescence reporter in INS-1E cells, primary screen for activators of glucose-dependent secretion of insulin; 370,000 tested, 0.61% active; INS-1E GLuc reporter insulin secretion, 2-3 h; activation, % at 16.6 µM; AID 743287, 2014;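 active = lowest replicate activation of at least 40%, so every replicate reaches that level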;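 note: 0% = median of neutral control wells and 100% = median of IBMX positive control wells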
# PAX8 inh HTS: inhibitors of PAX8-driven TPO luciferase reporter, primary screen, RMG-I cells, single concentration | SteadyGlo, 24 h | inhibition, % at 12.6 µM | AID 652154, 2013 | 360,000 tested, 1.2% active;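 active = mean replicate inhibition at least 60% with every replicate also reaching 60%; inconclusive = only one of the two criteria is met; inactive = mean below 60% and not all replicates reaching 60%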;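 note: luciferase light reporting Pax8 driven TPO promoter activity; plate controls were median of neutral control wells for no effect and mitoxantrone controls for full effect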
# An asterisk follows results filed as active; i = inactive; u = inconclusive; x = no result shown; [ ] = dose if it differs, or a comment. A selection: hits, their analogues and other compounds. The true share with any hit is near 2.7%.
SMILES,PGC1a acetyl inh,F508del corr,Env fusion inh,EWS-Fli block,GSIS activator,PAX8 inh HTS
COC(=O)CN(c1ccc(F)cc1)S(=O)(=O)c1ccccc1,-4,x,-95,x,x,9
Cc1noc(C)c1NC(=O)Nc1ccc2c(c1)C(=O)N([C@H](C)CO)C[C@@H](C)[C@H](CN(C)S(=O)(=O)c1ccccc1)O2,1,-1,12[16.7 µM],-3,5,x
COc1ccc(NC(=O)N(C)C[C@@H]2Oc3ncc(C#C[C@@H](C)O)cc3C(=O)N([C@@H](C)CO)C[C@H]2C)cc1,11,-1,1[16.7 µM],-10,6,x
CC(C)c1ccccc1NC(=O)COc1ccc(C(=O)NCCc2ccccc2)cc1,x,x,20,x,-7,1
O=C(C[C@@H]1CC[C@H](NC(=O)C2CCC2)[C@H](CO)O1)NC1CCCCC1,-11,-2,0[16.7 µM],-4,-10,x
O=C(COC(=O)C1CCC1)Nc1cc(S(=O)(=O)N2CCOCC2)ccc1Cl,4,13*,-4,-5,2,-2
O=C(NCC[C@@H]1CC[C@H](NC(=O)Nc2cc(F)ccc2F)[C@@H](CO)O1)Nc1ccc(F)cc1,-12,-3,5[16.7 µM],9,-26,x
CCCn1c(SCC(=O)N2CCCC2=O)nc2ccccc2c1=O,11,2,-5,7,46*,x
COc1ccc(NC(=O)Nc2ccc3c(c2)[C@@H]2C[C@@H](CC(=O)NCCc4ccccc4)O[C@H](CO)[C@@H]2O3)cc1,-3,-1,15[16.7 µM],1,-12,9
C[C@@H]1CN([C@@H](C)CO)C(=O)Cc2cc(NC(=O)Cc3cn(C)c4ccccc34)ccc2O[C@H]1CN(C)Cc1ccc(Oc2ccccc2)cc1,-18,-2,-10[16.7 µM],29,1,86*
CC(=Nc1ccccc1)C1=C(O)C(Cc2ccc(O)cc2)NC1=O (configuration not stated),x,4,i,33,-2,67*
COc1ccc(C(=O)N/N=C/c2cc(Br)ccc2O)cc1OC,12,4,17,29,-3,82*
COc1ccc(S(=O)(=O)Nc2ccc3c(c2)CC(=O)N([C@@H](C)CO)C[C@H](C)[C@@H](CN(C)Cc2ccc(C(F)(F)F)cc2)O3)cc1,1,3,21[16.7 µM],4,-22,83*
C=C1CCN([C@@H](Cc2ccccc2)C(=O)Nc2ccc(OC)cc2)S(=O)(=O)c2ccccc21,-8,1,105*,-1,-13,9
C=CCN=c1scc(-c2ccc3c(c2)NC(=O)CO3)n1/N=C(\C)c1ccccn1,7,8.7*,u,44,-2,17
Cc1c(Cl)sn(-c2ccc(Cl)cc2)c1=O,x,-11,-38,65*,-23,33
COc1ccc(S(=O)(=O)N[C@H]2CC[C@H](CC(=O)NCCc3ccncc3)O[C@H]2CO)cc1,9,4,-15[16.7 µM],0,3,-6
CC(=O)N(C)C[C@@H]1Oc2cc(-c3ccccc3F)ccc2S(=O)(=O)N([C@@H](C)CO)C[C@@H]1C,-7,-1,11[16.7 µM],-5,11,x
CCCCOc1ccc(SCCCN2CCOCC2)cc1,6,1,18,2,58*,3
COC(=O)C1=C(C)N(Cc2cccc(C(F)(F)F)c2)C(=NCc2ccc3c(c2)OCO3)NC1c1cccc(C(F)(F)F)c1 (configuration not stated),x,-1,19,33,x,46
COc1ccccc1-c1nnc(SCC(=O)NCc2c(C)c(Cl)cc(C(C)C)c2O)o1,-15,x,86*,x,-26,x
CCC1CCCCN1S(=O)(=O)c1ccc(NC(=O)C2CCN(C(=O)c3ccco3)CC2)cc1 (configuration not stated),-7,1,-2,4,-13,64*
COc1ccccc1CN1CC[C@@H]2[C@H]1c1cc(C3=CCCCC3)ccc1N[C@@H]2CO,-11,-4,x,6,0,55
CCN1CCN(Cc2ccc(NC(=O)c3cc(NC(=O)c4cncc(-c5cccs5)c4)cc(OC)c3)cc2C(F)(F)F)CC1,3,-4,-29,64*,x,51
Cc1cccn2c(=O)nc(SCC(=O)N3CCCCC3)nc12,x,-1,5,5,43*,3
SMILES,PGC1a acetyl inh,F508del corr,Env fusion inh,EWS-Fli block,GSIS activator,PAX8 inh HTS
COc1ccc(C2=NOC(C(=O)NCc3ccccc3)C2)cc1 (configuration not stated),-3,11*,x,44,10,x
O=C(/C=C/Nc1ccc(Br)cc1F)c1ccccc1,x,2,-76,74*,x,-26
COc1ccc(S(=O)(=O)Nc2ccc3c(c2)C(=O)N([C@@H](C)CO)C[C@H](C)[C@H](CN(C)Cc2ccc(Cl)c(Cl)c2)O3)cc1,8,2,-32[16.7 µM],9,-7,x
C[C@H](CO)N1C[C@H](C)[C@@H](CN(C)C(=O)[C@H](C)c2ccccc2)OCc2ccccc2-c2c(n(C)c3ccccc23)C1=O,x,0,x,11,-21,9
COc1ccc2c3c([nH]c2c1)[C@H](CO)N(C(=O)Nc1ccccc1F)CC31CCN(C(=O)C2CC2)CC1,-5,0,x,22,-42,32
COc1ccc(/C=C2\Cc3ccccc3C2=O)cc1OC,x,0,-2,-137,6,-7
O=C(c1cccc(Cl)c1)N1CCC(=O)N(C(COCc2ccccc2)Cc2ccccc2)CC1 (configuration not stated),x,1,33,23,x,5
O=C(NN=Cc1ccccc1Cl)c1cccc2ccccc12,x,-1,3,-10,80*,8
CCc1nc(N2[C@H](C#N)[C@@H](c3ccccc3-c3ccccc3F)[C@@H]2CO)sc1C,-11,1,x,4,3,-2
O=C(C[C@@H]1C=C[C@H](NC(=O)Nc2ccc(F)cc2)[C@H](CO)O1)NCc1cccc(F)c1,-5,-3,-1[16.7 µM],-2,16,x
COc1ccc(N(C(=O)CSCC(=O)Nc2cc(C)on2)C(C(=O)NC2CCCCC2)c2ccc(O)c(O)c2)cc1 (configuration not stated),x,x,57*,17,-10,-8
COc1ccc(-c2ccc3n(c2=O)C[C@H]2N[C@@H]3[C@@H](C(=O)N3CCCCC3)[C@@H]2CO)cc1,-1,0,2[16.7 µM],-9,-1,20
COc1ccc(S(=O)(=O)N(C)C[C@H]2Oc3ccc(NS(=O)(=O)c4ccc(F)cc4)cc3CC(=O)N([C@@H](C)CO)C[C@H]2C)cc1,-6,0,1[16.7 µM],3,-5,x
Cc1noc(C)c1S(=O)(=O)N(C)C[C@@H]1OCCCC[C@H](C)Oc2ccc(NC(=O)Nc3ccc(C(F)(F)F)cc3)cc2C(=O)N([C@H](C)CO)C[C@H]1C,-5,1,70*[16.7 µM],0,-15,x
CCCCCCCN(C(=O)CCl)c1cccc(C)c1,x,x,-5,x,15,103*
CO[C@H]1CN(C)C(=O)c2cc(NC(=O)Nc3cccc(F)c3)ccc2OC[C@@H](C)N(C(C)=O)C[C@H]1C,2,0,2[16.7 µM],0,7,x

# Bioassay records (PubChem BioAssay)
